± gives the standard deviation.
Test system: MILI (PIWIL2) piRISC loaded with piRNA #1 (26 nt)
Assay: pre-steady-state target cleavage rate (min^-1); guide: piRNA #1 5'p-UGAGGUAGUAGGUUGUAUAGUAUCCA; MIWI and MILI are mouse PIWI proteins and EfPiwi is from a freshwater sponge; tags in brackets are library labels; higher = faster piRNA-guided slicing of the target
Details: auxiliary factor: 500 nM mouse GTSF1
Procedure, shortened: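 Sequencing of uncleaved targets, normalised to depth and to weakly complementary targets, was the readout of this Cleave-'n-Seq assay. A transcribed, DNA-blocked target RNA library (0.1 nM) was mixed with 1 nM active affinity-purified piRISC carrying one synthetic guide, with or without 500 nM GTSF1 partner protein, in HEPES–potassium acetate buffer at 33 °C for 0–8 or 0–960 min. Three trials were pooled, k3 was capped at 0.0001 min^-1, and a burst-and-steady-state fit gave the pre-steady-state cleavage rate.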

Row | Sequence | pre-steady-state target cleavage rate
1 | GGAGACCUAUGAUUACAACCUACUAUCUCA | 0.00332 ± 0.0022
2 | GGAGACCUAUCUAUACUACCUAGUACCUCA | 0.0113 ± 0.0036
3 | GGAGACCUUACUAAACAACCUACUAGCUCA | 0.139 ± 0.018
4 | GGAGUGCAUACUAAACAACCUACUACCUCA | 0.147 ± 0.011
5 | GGAGACCUAUCUAUACAACCUACUACGACA | 0.0627 ± 0.01
6 | GGAGACCUAUGAUUACAACCUACGACCUCA | 0.00452 ± 0.0036
7 | GGAGACCUAACUAUACAACCUACUACCAUCA | 0.261 ± 0.038
8 | GGAGACCUAUGAAUUACAACCUACUACCUCA | 0.00427 ± 0.0021
9 | GGAGACGAUACAAUACAAGCUACUACCUCA | 0.236 ± 0.017
10 | GGAGACCUAUGAUAUCAUCCUACUACCUCA | 0.00256 ± 0.0016
11 | GGAGACCUAUGUAUACAACCUACUAACCUCA | 0.0935 ± 0.013
12 | GGAGACCUAUGUAUACAUCCUACUAGCUCA | 0.0312 ± 0.0078
13 | GGAGUGGAUACUAUAGUUCCUACUACCUCA | 0.169 ± 0.0095
14 | GGAGACCUUACUAUACAACGUACUUCCUCA | 0.0242 ± 0.0053
15 | GGAGACCUAUGAUAUGUUGCUACUACCUAA | < 0.0001
16 | GGAGACCUUACAAUACAACCUAGUACCUCA | 0.043 ± 0.013
17 | GGAGACCUAUGUAAACAACCUACUUCCUCA | 0.00599 ± 0.002
18 | GGAGACCUAAGUAUACAACCUACAACCUCA | 0.0483 ± 0.0084
19 | GGAGACCUAUCUAUACCACCUACUACCUCA | 0.095 ± 0.017
20 | GGAGACCUAUGUAUAGAACCUACUACCACA | 0.0238 ± 0.0059

Row | Sequence | pre-steady-state target cleavage rate
21 | GGAGACCUUACUUACAACCUACUACCUCA | 0.0198 ± 0.0056
22 | GGAGACCUAUCUAUACAACCUACUACCCA | 0.098 ± 0.019
23 | GGAGACCUAUCUAUACAACAUACUACCUCA | 0.0382 ± 0.0074
24 | GGAGACCUAUGAUAUGAACCUACCUACCUCA | < 0.0001
25 | GGAGACCUAUCUUUACUACCUACUACCUCA | 0.0305 ± 0.008
26 | GGAGACCUAACUAUGACAACCUACUACCUCA | 0.0415 ± 0.0097
27 | GGAGACCUAUGAUUACAACCUACUACCUCCA | 0.00682 ± 0.0026
28 | GGAGACGAUACUAUAGUUCCUACUACCUCA | 0.161 ± 0.012
29 | GGAGACCAUACAAUACAACGUACUACCUCA | 0.0186 ± 0.0044
30 | GGAGACCUAUGAUAACAACGUACUACCUCA | 0.00353 ± 0.0022
31 | GGAGACCUUACUUUAGAACCUACUACCUCA | 0.13 ± 0.01
32 | GGAGACCUUACUAUACAACGAACUACCUCA | 0.00385 ± 0.0021
33 | GGAGACCUAUGUAUUGAACCUACUACCUCA | 0.00285 ± 0.0015
34 | GGAGACGAUAGUAUACAACCUACUAGCUCA | 0.0976 ± 0.021
35 | GGAGACCUAUGUAUACAACCUACUCCCUCA | 0.0316 ± 0.0063
36 | GGAGACCUAUGUAUACAACCUACUACGACA | 0.0279 ± 0.0061
37 | GGAGACCUAUGAUAUGUUGCUAGAUCCUCA | < 0.0001
38 | GGAGACCUAUGUAUACAUCCUACUACCUGA | 0.0651 ± 0.017
39 | GGAGACCUUACUAUACAACCAUCUACCUCA | 0.00422 ± 0.0032
40 | GGAGACCUAUCUAAACAACCUACUUCCUCA | 0.0303 ± 0.0063

Reference: the supplement of paper PMC10338343
